# Data: PubChem BioAssay (EPA / NIEHS)
# Activity calls are given as the source filed them. How the source made its calls: active means hit-call score of the fitted dose curve at least 0.9, where 1 is the maximum; inactive means score below 0.9.
# Test: CCTE_Shafer_MEA_dev_inter_network_spike_interval_mean: CCTE's Neural Network Formation Assay for Mean Inter-network Spike Interval, Shafer Lab (AID 2284047);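 on AC50: potency for a decrease in mean inter-network spike interval below DMSO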
# Summary of the method: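 Primary rat cortical neurons on PEI-coated 48-well MEAs (16 electrodes/well) were exposed from plating day 0 to DIV 12, with dosing renewed at DIV 5 and 9. Recordings at DIV 5, 7, 9, 12 were collapsed by trapezoidal AUC, loss-of-signal fit vs DMSO.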
Structure (SMILES),AC50,outcome
CC1=C(/C=C/C(C)=C/C=C/C(C)=C/C(=O)O)C(C)(C)CCC1,319 nM (active),–
OCCC(F)(F)C(F)(F)C(F)(F)C(F)(F)C(F)(F)C(F)(F)F,–,inactive
CC(O)CO (stereo not given),–,inactive
c1ccc2c(c1)Cc1ccccc1-2,–,inactive
CC#C[C@]1(O)CC[C@H]2[C@@H]3CCC4=CC(=O)CCC4=C3[C@@H](c3ccc(N(C)C)cc3)C[C@@]21C,–,inactive
CN1CCC[C@H]1c1cccnc1,–,inactive
OCCC(F)(F)C(F)(F)C(F)(F)C(F)(F)C(F)(F)C(F)(F)C(F)(F)C(F)(F)F,–,inactive
c1ccc2cc3c(ccc4ccccc43)cc2c1,–,inactive
C=C(C)C(=O)OCCC(F)(F)C(F)(F)C(F)(F)C(F)(F)C(F)(F)C(F)(F)F,–,inactive
c1ccc2c(c1)ccc1ccccc12,–,inactive
